Bioassay records: PubChem BioAssay, National Center for Advancing Translational Sciences (NCATS)
Most compounds without a hit are left out; they make up all but 0.52% or so of the library.
PINK1 modulator: A Quantitative High throughput Screen to Identify Chemical Modulators of PINK1 Expression | 410,000 tested, 0.2% active | Potency, µM (top dose mostly 76.6 µM), inactives show at the top dose activation (PINK1 increase), hits mostly activators | AID 624263, 2012 | PINK1 immunofluorescence, high-content cytometry, 24 h; active = well fitted activation curve with a large enough effect; inconclusive = small, poorly fitted or top-dose-only effect; cell line not stated here; also: % of control where 0% means no effect; nearly all actives have a fitted effect of over 65% in size
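Compound titrations (5 concentrations, 24 h) on a stable cell line; DMSO and CCCP controls. Endpoint: fixed-cell PINK1 immunofluorescence with mitochondrial, cell and nuclear markers, scanned by microplate cytometer.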
Vif-APOBEC3F blk: qHTS for Inhibitors of Vif-A3F Interactions: qHTS | HeLa A3F-eYFP + Vif (tagged APOBEC3F with the HIV-1 protein that degrades it), YFP fluorescence increase | Potency, µM (doses to about 46.1 µM), for the others: at the highest dose activity, negative = active | 390,000 tested, 0.2% active; also: % of control where 0% means no effect; nearly all actives have a fitted effect of over 65% in size
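Fluorescence increase (Ex 488/Em 500-530) after overnight compound treatment at 37 deg C flags inhibition of Vif-driven A3F-eYFP loss in stable HeLa A3F-eYFP/Vif cells seeded overnight beforehand.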
Epigenetic derep: Quantitative High-Throughput Screen for Regulators of Epigenetic Control | murine LDR cells, GFP reporter derepression, 30 h | Potency, µM (series often up to 53.9 µM), for inactives: at the top dose GFP activation, hits mostly activators | 280,000 tested, 0.2% active; also: % of control where 0% means no effect; nearly all actives have a fitted effect of over 60% in size
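Murine LDR cells bearing a silenced CMV-driven GFP reporter were exposed to compound for 30 h at 37 C. After PBS washes, GFP-positive cells (20-120 um objects) counted by laser-scanning microplate cytometry.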
Vif-APOBEC3G blk: qHTS for Inhibitors of Vif-A3G Interactions: qHTS; HeLa A3G-eYFP + Vif (tagged APOBEC3G with the HIV-1 protein that degrades it), YFP fluorescence, overnight; Potency, µM (series often up to 46.1 µM), for inactives: at the top dose activity, negative = active, most hits filed as inhibitors; 410,000 tested, 0.076% active; DNA dC->dU-editing enzyme APOBEC-3G (Homo sapiens), Q9HC16; AID 602310, 2012; also: % is scaled to controls: 0 for no effect and ±100 for the full control effect; nearly all actives have a fitted effect of over 60% in size
Target sequence (Q9HC16 whole entry, looked up): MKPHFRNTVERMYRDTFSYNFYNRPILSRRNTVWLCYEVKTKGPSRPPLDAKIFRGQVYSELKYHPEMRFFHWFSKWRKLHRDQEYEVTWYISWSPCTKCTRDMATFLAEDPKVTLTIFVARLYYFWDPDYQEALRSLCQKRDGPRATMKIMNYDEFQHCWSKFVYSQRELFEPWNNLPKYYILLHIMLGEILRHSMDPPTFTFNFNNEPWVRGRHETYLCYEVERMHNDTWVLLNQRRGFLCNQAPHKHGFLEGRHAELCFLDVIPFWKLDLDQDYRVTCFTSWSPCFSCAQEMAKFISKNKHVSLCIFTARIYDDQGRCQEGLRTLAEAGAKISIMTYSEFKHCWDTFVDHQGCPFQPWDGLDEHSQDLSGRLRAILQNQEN
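HeLa cells stably expressing Vif and C-terminally eYFP-tagged A3G, seeded overnight at 37 deg C, then exposed to compound by pintool overnight at 37 deg C. Rise in yellow fluorescence (Ex 488/Em 500-530, Acumen) marks blocked Vif-driven A3G degradation.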
An asterisk follows results filed as active; i = inactive; ? = inconclusive; / = not tested or not shown; [ ] = remark or other dose. Unless noted, calls follow the shape of the dose curve; as a rule, active = well fitted curve in the direction sought with a large enough effect; inconclusive = small, poorly fitted or top-dose-only effect, or another doubt; inactive = no such curve, though single readings can be large; an effect the other way counts as inactive or inconclusive. Potency is read from the fitted curve at half-maximal effect.

SMILES	PINK1 modulator	Vif-APOBEC3F blk	Epigenetic derep	Vif-APOBEC3G blk
O=Cc1c(C(=O)O)n(Cc2ccc(Cl)cc2)c2ccccc12	0.5%	10µM*	-0.1%	?
Cc1[nH]n(-c2ccccc2)c(=O)c1C(c1ccc([N+](=O)[O-])cc1)c1c(C)[nH]n(-c2ccccc2)c1=O	39.8µM*	1.2%	-1.1%	9.0%
CC(=O)Nc1cccc(-c2ccnc3c2CC(C(=O)NCc2ccco2)O3)c1 (stereo not given)	10.8%	/	/	?
Cn1c(NN=O)nc2ccccc21	-1.5%	-13.2%	11.2µM*	1.1%
COc1cccc(C(=O)c2cn(CC(=O)Nc3cc(Cl)c(OC)cc3OC)c3nc(C)ccc3c2=O)c1	7.0%	-15.6%	?	-3.2%
CCOc1ccccc1N=C1SCCCN1C	4.6%[38.3 µM]	1.2%	1.6%	2.3%
Cc1cccc(-n2c(/C=C/c3ccccc3O)nc3ccccc3c2=O)c1	-0.1%	-11.8%	0.8%	6.5%
O=c1c2ccccc2nc(/C=C/c2ccc([N+](=O)[O-])o2)n1-c1ccc(O)cc1	39.8µM*	?	1.5%	?
C/C=C1/C[N@@+]2(C)CC[C@]34C(=C(C=O)[C@H]1C[C@H]32)Nc1ccccc14	/	/	0.0%	/
CCSc1nc2n(n1)C(c1ccc(Cl)cc1Cl)C(C(=O)Nc1ccccc1C)=C(C)N2 (stereo not given)	?	?	0.0%	-1.2%
O=c1[nH]c(CN2CC=C(c3ccccc3)CC2)nc2scc(-c3ccccc3)c12	5.1%	10µM*	?	?
O=c1[nH]c(=O)n(-c2ccc(F)cc2)c(O)c1C=Nc1ccccc1N1CCCC1	35.5µM*	?	7.3%	-8.4%
Cc1ccc2oc(-c3ccc(Cl)cc3)c(O)c(=O)c2c1	1.6%	0.1%	?	4.6%
O=C(NCc1c(-n2cccc2)sc2c1CCCC2)Nc1cccc(C(F)(F)F)c1	3.6%	?	-3.4%	-10.7%
N#Cc1cc(NC(=O)c2ccc(Cl)cc2)ccc1Sc1ccccc1	25.1µM*	/	/	-13.9%
O=C1NC(=O)N(Cc2ccc(F)cc2)C(=O)/C1=C\C=C\c1ccco1	-0.8%	10µM*	10.2%	?
COc1ccccc1-n1c(/C=C/c2ccc(O)cc2)nc2ccccc2c1=O	-2.4%	10µM*	/	-20.6%
Cc1ccc(NC(=O)N2CCN(c3cc(-c4noc(C)n4)ccc3C)CC2)c(F)c1	?	5.0%	0.0%	-0.1%
COc1cc2c(cc1OC)[C@@H]1C(=O)c3ccc(OC)c(CC=C(C)C)c3OC1CO2 (stereo not given in full)	20µM*	/	-2.5%	/
CCCCn1c(O)c(C(CC)=NCCc2ccccc2)c(=O)[nH]c1=O	3.6%	1.7%	-1.8%	-5.2%
CN(C)c1ccc(CNC(=O)Cn2c(=O)oc3cc(S(=O)(=O)N4CCCCCC4)ccc32)cc1	-1.1%	0.6%	?	7.7%
CCCCn1c(O)c(C=NCCCn2ccnc2)c(=O)[nH]c1=O	-0.8%	3.8%	-5.8%	1.3%
O=c1[nH]c(CN2CC=C(c3ccccc3)CC2)nc2cc(C(F)(F)F)ccc12	0.2%	-7.4%	0.8%	-14.8%
CCOc1cccc(=NC2CCCCC2)c2c(C)n(C)c(C)c12	15.8µM*	-1.3%	0.1%	3.2%
O=[N+]([O-])c1ccc(N2CCCCCC2)c2nonc12	39.8µM*	?	/	15.1%
SMILES	PINK1 modulator	Vif-APOBEC3F blk	Epigenetic derep	Vif-APOBEC3G blk
N#CC(=Cc1ccc(O)c(O)c1)C(N)=S	/	/	1.1%	/
O=[N+]([O-])c1ccc(NCc2ccccc2)c2nonc12	39.8µM*	5.0%	22.4µM*	8.4%
O=C(NCc1ccccc1)c1cccn(Cc2ccccc2)c1=O	1.1%	-4.2%	/	2.3%
CCN(CC)c1ccc(N=Cc2c(O)n(CCC3=CCCCC3)c(=O)[nH]c2=O)cc1	?	22.4µM*	22.4µM*	-5.3%
Cc1c2ccncc2c(C)c2c1[nH]c1ccccc12	-0.9%	10µM*	?	?
CC(C)CCCn1c(O)c(/C=C2/C=CC=N2)c(=O)[nH]c1=O	5.3%	25.1µM*	3.0%	?
CN1/C(=C\C=C2C(=O)NC(=S)NC2=O)C(C)(C)c2ccccc21	35.5µM*	i	17.8µM*	-10.9%
CC1(C)OC(c2ccccc2)=C/C(=C/C=C2C(=O)NC(=S)NC2=O)O1	?	?	-3.9%	12.5%
